Sampled rows, rich in hits. Any-hit rate of the full collection: about 0.93%.
AGP1 TOR yeast = yeast TOR pathway AGP1-GFP modulation. S. cerevisiae AGP1-GFP multiplex flow cytometry, 3 h; GFP as percent of DMSO wells. GFP response vs DMSO, % at 10 µM. 0.02% of 320,000 active;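 active = GFP response relative to DMSO above a set limit, near screen average plus 3 SD, cut at about 150% in these data; inconclusive = fewer than 70 cells counted for the yeast strain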;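 also: median GFP channel fluorescence of the gated AGP1 strain per well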
MEP2 TOR yeast = modulators of TOR pathway MEP2-GFP in S. cerevisiae; 0.51% of 330,000 active; S. cerevisiae MEP2-GFP strain, flow cytometry GFP, 3 h; 100% = DMSO control level; GFP response vs DMSO, % at 10 µM; AID 2016;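 active = GFP response versus DMSO above a set limit, roughly screen mean plus 3 SD, cut at about 180% in these data; inconclusive = fewer than 70 cells counted for a yeast strain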;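 also: median GFP fluorescence of the barcode-gated MEP2-GFP cells per well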
LAP4-GFP MLPCN = modulators of TOR pathway LAP4-GFP in S. cerevisiae | S. cerevisiae LAP4-GFP multiplex, flow cytometry GFP, 3 h; median GFP as percent of DMSO wells | GFP response vs DMSO, % at 10 µM | 0.34% of 320,000 active;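 active = GFP response vs DMSO above a set limit, about the screen mean plus 3 SD, cut at about 150% in these data; inconclusive = under 70 cell events counted for the yeast strain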
CIT2-GFP yeast = yeast TOR pathway CIT2-GFP modulation; 0.065% of 320,000 active; S. cerevisiae CIT2-GFP strain, flow cytometry, 3 h; 100 means same as DMSO wells; GFP response vs DMSO, % at 10 µM;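 active = GFP response relative to DMSO above a set limit, near the screen mean plus 3 SD, cut at about 150% in these data; inconclusive = Fewer than 70 cells measured for a yeast strain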;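 also: ratio of well median GFP fluorescence to mean of DMSO wells on the plate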
RPL19A-GFP yeast = alters RPL19A-GFP fluorescence in TOR pathway yeast screen. S. cerevisiae RPL19A-GFP strain, flow cytometry, 3 h; active compounds read low. percent response vs DMSO, % at 10 µM. AID 2025. 0.3% of 330,000 active;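 active = percent response vs DMSO below 50%; inconclusive = fewer than 70 events counted for the yeast strain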;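 also: median channel GFP fluorescence of the barcoded RPL19A-GFP strain; lower means less RPL19A-GFP as with rapamycin TOR inhibition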
Hits are given with their value; [ ] = dose if it differs, or a comment.

For O=C1/C(=C/c2ccccc2)SC(=S)N1C1CCS(=O)(=O)C1 (stereo not given) the results were AGP1 TOR yeast inactive, MEP2 TOR yeast inactive, LAP4-GFP MLPCN inactive, CIT2-GFP yeast inactive and RPL19A-GFP yeast inactive.
COc1ccc(OC)c(-c2csc(N(CC3CCCO3)C(=O)Cc3ccccc3)n2)c1 (stereo not given) was read as AGP1 TOR yeast inactive, MEP2 TOR yeast inactive, LAP4-GFP MLPCN inactive, CIT2-GFP yeast inactive and RPL19A-GFP yeast inactive.
Screening Cc1cccc(NC(=O)CN2C(=O)N/C(=C\c3ccc(-c4cccc(C(=O)O)c4)o3)C2=O)c1 returned AGP1 TOR yeast inconclusive, MEP2 TOR yeast 215[may fluoresce violet], LAP4-GFP MLPCN inactive, CIT2-GFP yeast inconclusive and RPL19A-GFP yeast 43[may fluoresce violet].
Screening O=C(O)CC(NC(=O)Cc1ccc([N+](=O)[O-])cc1)c1ccc2c(c1)OCO2 (stereo not given) returned MEP2 TOR yeast inactive, LAP4-GFP MLPCN inactive, CIT2-GFP yeast inactive and RPL19A-GFP yeast inactive.
NC(=O)c1ccccc1NC(=O)c1ccc2c(c1)OCO2 was read as AGP1 TOR yeast inactive, MEP2 TOR yeast inactive, LAP4-GFP MLPCN inactive, CIT2-GFP yeast inactive and RPL19A-GFP yeast inactive.
CC1=C/C(=C/N(C)C)C(=O)O1 was read as AGP1 TOR yeast inconclusive, MEP2 TOR yeast inconclusive, LAP4-GFP MLPCN inactive, CIT2-GFP yeast inconclusive and RPL19A-GFP yeast 19[may fluoresce violet].
O=C(COc1ccccc1)N(Cc1cccc(F)c1)C1CCS(=O)(=O)C1 (stereo not given) was read as AGP1 TOR yeast inactive, MEP2 TOR yeast inactive, LAP4-GFP MLPCN inactive, CIT2-GFP yeast inconclusive and RPL19A-GFP yeast 44.5[may fluoresce violet].
`CN1CCN(C(=O)/C(=C/c2ccccc2Cl)NC(=O)c2ccccc2)CC1` gave AGP1 TOR yeast inactive, MEP2 TOR yeast 475[may fluoresce violet], LAP4-GFP MLPCN inactive, CIT2-GFP yeast inconclusive and RPL19A-GFP yeast inactive.
`O=C1NC(=O)C(=O)N1` gave AGP1 TOR yeast inactive, MEP2 TOR yeast inactive, LAP4-GFP MLPCN inactive, CIT2-GFP yeast inactive and RPL19A-GFP yeast inactive.
Screening Cc1ccc(N2C(=O)c3cccc4c([N+](=O)[O-])ccc(c34)C2=O)c2cccnc12 returned AGP1 TOR yeast inactive, MEP2 TOR yeast inactive, LAP4-GFP MLPCN inactive, CIT2-GFP yeast inactive and RPL19A-GFP yeast inactive.
`O=C(NCc1ccccc1Cl)C1CCN(S(=O)(=O)c2cccs2)CC1` gave AGP1 TOR yeast inconclusive, MEP2 TOR yeast 205[may fluoresce violet], LAP4-GFP MLPCN inactive, CIT2-GFP yeast inconclusive and RPL19A-GFP yeast 42[may fluoresce violet].
For NNc1nc2c(-c3cccc(C(F)(F)F)c3)nnn2c2ccccc12 the results were AGP1 TOR yeast inactive, MEP2 TOR yeast 400[may fluoresce violet], LAP4-GFP MLPCN inactive, CIT2-GFP yeast inconclusive and RPL19A-GFP yeast 48[may fluoresce violet].
For O=C(CSc1ccccn1)N/N=C/c1ccccc1[N+](=O)[O-] the results were AGP1 TOR yeast inactive, MEP2 TOR yeast inactive, LAP4-GFP MLPCN inactive, CIT2-GFP yeast inactive and RPL19A-GFP yeast inactive.
For O=C(COc1ccccc1)Nc1nnc(COc2ccccc2)s1 the results were AGP1 TOR yeast inactive, MEP2 TOR yeast inactive, LAP4-GFP MLPCN inactive, CIT2-GFP yeast inactive and RPL19A-GFP yeast inactive.
For CN(C)c1ccc(NS(=O)(=O)c2cc3c4c(c2)CC(=O)N4CCC3)cc1 the results were AGP1 TOR yeast inactive, MEP2 TOR yeast inactive, LAP4-GFP MLPCN inactive, CIT2-GFP yeast inactive and RPL19A-GFP yeast inactive.
Screening O=C(N/N=C/c1cccc(Oc2ccccc2)c1)c1ccncc1 returned AGP1 TOR yeast inactive, MEP2 TOR yeast inactive, LAP4-GFP MLPCN 211, CIT2-GFP yeast inactive and RPL19A-GFP yeast inactive.
O=C1CC(N(CCc2ccccc2)C(=S)Nc2cc(Cl)ccc2Cl)C(=O)N1c1c(Cl)cccc1Cl (stereo not given) was read as AGP1 TOR yeast inactive, MEP2 TOR yeast inactive, LAP4-GFP MLPCN inactive, CIT2-GFP yeast inactive and RPL19A-GFP yeast inactive.
Screening C#CCN1c2ccccc2Sc2cccnc21 returned AGP1 TOR yeast inactive, MEP2 TOR yeast inactive, LAP4-GFP MLPCN inactive, CIT2-GFP yeast inactive and RPL19A-GFP yeast inactive.
`CN1CCCC1CCNc1ccc2c(=O)c3ccccc3oc2c1` (stereo not given) gave AGP1 TOR yeast inactive, MEP2 TOR yeast 342[may fluoresce violet], LAP4-GFP MLPCN inactive, CIT2-GFP yeast inconclusive and RPL19A-GFP yeast 44[may fluoresce violet].
`CC(=O)C1=C(C)NC(=S)NC1c1cc([N+](=O)[O-])ccc1O` (stereo not given) gave AGP1 TOR yeast inactive, MEP2 TOR yeast inactive, LAP4-GFP MLPCN inactive, CIT2-GFP yeast inactive and RPL19A-GFP yeast inactive.
For O=C(CCNc1ccc(F)cc1)c1ccco1 the results were AGP1 TOR yeast inactive, MEP2 TOR yeast 276[may fluoresce violet], LAP4-GFP MLPCN inactive, CIT2-GFP yeast inconclusive and RPL19A-GFP yeast 44[may fluoresce violet].
N=c1c2ccccc2nc2n1CCCCCCCCCCC2 was read as AGP1 TOR yeast inactive, MEP2 TOR yeast inactive, LAP4-GFP MLPCN inactive, CIT2-GFP yeast inactive and RPL19A-GFP yeast inactive.
Screening COC(=O)[C@]1(CC(C)C)N[C@H](c2ccc(-c3cccc(Cl)c3)cc2)[C@@H]2C(=O)N(C)C(=O)[C@@H]21 returned AGP1 TOR yeast inactive, MEP2 TOR yeast inactive, LAP4-GFP MLPCN inactive, CIT2-GFP yeast inactive and RPL19A-GFP yeast inactive.
O=C1CCCN1Cc1ccccc1 was read as AGP1 TOR yeast inactive, MEP2 TOR yeast inactive, LAP4-GFP MLPCN inactive, CIT2-GFP yeast inactive and RPL19A-GFP yeast inactive.
Screening O=C(NC1CC2CCCC(C1)N2C(=S)Nc1ccccc1)C1CC1 (stereo not given) returned AGP1 TOR yeast inactive, MEP2 TOR yeast inactive, LAP4-GFP MLPCN inactive, CIT2-GFP yeast inactive and RPL19A-GFP yeast inactive.
For CC(=O)c1cccc(Nc2nc(N3CCOCC3)nc(N3CCOCC3)n2)c1 the results were AGP1 TOR yeast inactive, MEP2 TOR yeast 226[may fluoresce violet], LAP4-GFP MLPCN inactive, CIT2-GFP yeast inconclusive and RPL19A-GFP yeast inactive.
Screening Cc1cccc(C)c1OCC(=O)NCc1ccccc1 returned AGP1 TOR yeast inconclusive, MEP2 TOR yeast 277[may fluoresce violet], LAP4-GFP MLPCN inactive, CIT2-GFP yeast inconclusive and RPL19A-GFP yeast 42[may fluoresce violet].
Cn1nnnc1SCC(=O)Nc1ncc(Cl)cc1Cl was read as AGP1 TOR yeast inactive, MEP2 TOR yeast inactive, LAP4-GFP MLPCN inactive, CIT2-GFP yeast inactive and RPL19A-GFP yeast inactive.
`COc1ccc(Cl)cc1NC(=O)CCN1C(=O)C2C3C=CC(C4CC34)C2C1=O` (stereo not given) gave AGP1 TOR yeast inactive, MEP2 TOR yeast inactive, LAP4-GFP MLPCN inactive, CIT2-GFP yeast inactive and RPL19A-GFP yeast inactive.
`Cc1nnc(NC(=O)c2csc3c2CCCC3)s1` gave AGP1 TOR yeast inactive, MEP2 TOR yeast inactive, LAP4-GFP MLPCN inactive, CIT2-GFP yeast inactive and RPL19A-GFP yeast inactive.
